Data: PubChem BioAssay AID651664 (NMMLSC, 2012)
The whole screen tested about 1,800 compounds, of which fewer than 10 were called active. The list is a sample of the results. A number with no mark means an inactive call.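 The calls were made as follows: active = inhibition of granule release above a set limit; inactive = the rest.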

assay: LAMP-1 surface externalization blockers in TALL-104 cells – cell-based, flow cytometry, validation set (AID 651664); conditions: TALL-104 LAMP-1 externalization, at 15.2 µM, stronger effect = higher value, stimulated with thapsigargin and PMA

SMILES	inhibition
COc1ccccc1NC(=O)CC1COc2ccccc2O1 (configuration not stated)	-0.3%
S=c1[nH]nc(-c2ccccc2Cl)n1CC1CCCO1 (configuration not stated)	-1.9%
O=C(O)CCCCCNC(=O)Nc1ccc2c(c1)OCCO2	-3.4%
Cn1c(CN2CCCC2)nc2cc(NS(=O)(=O)c3ccc(Cl)cc3)ccc21	-3.8%
CCOc1c(Cl)cc(C(=O)Nc2ccccc2-c2ccccc2)cc1Cl	-0.6%
C1=C(c2ccccc2)Nc2nnnn2C1c1cccs1 (configuration not stated)	0.7%
Clc1ccccc1C1SCC2Nc3ccccc3CN21 (configuration not stated)	0.1%
CCc1ccc2c(c1)c(N=NC1=NC(=O)CS1)c(O)n2CC	-0.4%
COc1ccc(C)cc1-n1nnnc1SCc1cn2ccsc2n1	-3.3%
Cc1cc(C(=O)CSc2nc3ccc(Cl)cc3[nH]2)c(C)n1CC1CCCO1 (configuration not stated)	1.6%
Cc1ccccc1OCC(=O)Nc1cccc(NC(=O)c2ccco2)c1	1.8%
CCOC(=O)C(C)On1c(-c2ccccc2)nc2ccc([N+](=O)[O-])cc21 (configuration not stated)	4.1%
CCC(C)(C)NC(=O)C(c1ccco1)N(C(=O)Cn1nnc2ccccc21)c1ccc2c(c1)OCO2 (configuration not stated)	-0.1%
COC(=O)CSc1ncnc2c1cnn2Cc1ccccc1	-0.5%
O=C(Nc1cc(C(F)(F)F)ccc1N1CCOCC1)c1cccnc1Cl	-2.8%
CCOC(=O)c1c(NC(=O)Cc2cccs2)sc(C(=O)N2CCCCC2)c1C	-4.7%
Fc1ccc(C2=Nn3c(Cc4ccccc4F)nnc3SC2)cc1	1.3%
O=c1[nH]c(CO)nc2c1oc1ccccc12	-3.5%
Cc1noc(NS(=O)(=O)c2ccc(NC(=O)Nc3ccc(Cl)c(Cl)c3)cc2)c1C	0%
Nc1ncnc2nc(SCc3ccc(Cl)cc3Cl)[nH]c12	6.3%
Cc1ccc(S(=O)(=O)N2CCOCC2)cc1C(=O)OCC(=O)N1CCc2ccccc2C1	-0.4%
Cc1csc(NC(=O)Cc2coc3cc(C)c(C(C)C)cc23)n1	-2.3%
COC(=O)c1ccc(CN2CCN(Cc3ccc(C(=O)OC)o3)CC2)o1	2.2%
CCOC(=O)c1[nH]c(C)c(/C(O)=C2\C(=O)C(=O)N(CCN(C)C)C2c2ccncc2)c1C (configuration not stated)	4%
CCCc1nc2ccccc2c(=O)n1/N=C/c1ccccc1O	-1.9%
CC(C)(C)NC(=O)Cc1ccc(S(=O)(=O)N2CCCC2)s1	-1.8%

SMILES	inhibition
CCOC(=O)c1ccc(N2C(=O)CC(C3CCCO3)C2=O)cc1 (configuration not stated)	3.6%
Nc1c(C(=O)NCC2CCCO2)sc(=S)n1-c1ccccc1 (configuration not stated)	0.7%
CCn1c(-c2ccccc2)c[nH]c1=S	-1.3%
N/C(=N\OC(=O)c1ccc(Cl)cc1Cl)c1ccc(Cl)cc1	5.2%
Cc1snc(S(=O)(=O)/C(C#N)=N/Nc2cccc(C(F)(F)F)c2)c1C#N	5.6%
CC1(C)Cc2c(C#N)c(SCc3ccccc3)nc(N3CCOCC3)c2CO1	1.1%
COC(=O)c1ccc(N2C(=O)CC(SCCN)C2=O)cc1 (configuration not stated)	-1.8%
CC(NC(=O)NCCCC(=O)O)(C(F)(F)F)C(F)(F)F	2%
CCN(CC)C(=O)CSc1ncnc2c1nnn2-c1ccc(OC)cc1	-0.1%
CC1CCCN(C(=O)C2CCN(CC3CC=CCC3)CC2)C1 (configuration not stated)	-1.1%
CN(C)c1ccc(-c2nnc(-c3ccc(S(=O)(=O)C(F)F)cc3)o2)cc1	-2%
Cc1cccc(N2CCN(CC(=O)Nc3ccc(-n4cnnn4)cc3)CC2)c1C	-0.6%
Clc1ccc(-c2nnnn2-c2ccc(Cl)c(Cl)c2)cc1Cl	-0.4%
N/C(=N\OC(=O)c1cccc(Br)c1)c1ccc(Br)cc1	57.6% (active)
CC1=CC=CN2CC(O)CN=C12 (configuration not stated)	1%
COc1ccc(C(CNC(=O)c2ccc(N3CCCC3=O)cc2)N(C)C)cc1 (configuration not stated)	-2%
O=C(NCc1ccc2c(c1)OCO2)c1cccc(F)c1	6.2%
N#CC1=C(N)N(c2ccc(Oc3ccccc3)cc2)C(=O)C1	1.8%
COc1ccc(C(C)=O)cc1CN1C(=O)NC2(CCCCC2)C1=O	-0.4%
C/C(=N/OC(=O)c1ccc(F)cc1)c1ccc(C)cc1	0.7%
O=C(CN1CCN(c2cccc(C(F)(F)F)c2)CC1)Nc1cccc(C(F)(F)F)c1	-3.2%
CC(=O)N1CCN(S(=O)(=O)c2cccc(C(=O)NC3CCCc4ccccc43)c2)CC1 (configuration not stated)	0%
Cc1ccc(-n2nc(C)c3cc(C(=O)O)sc32)cc1	5.6%
Cc1ccc(Cl)cc1NC(=O)CSC(N)=O	-3%
CO/N=C/C(=N\Nc1ccc(OC)cc1)C(=O)c1ccc(OC)cc1	0.7%
CC(=O)c1ccc(NC(=O)Nc2ccc(NS(=O)(=O)c3ccc(C)cc3)cc2)cc1	-2.9%

SMILES	inhibition
CC(=O)N1CCc2cc(NS(=O)(=O)c3cccs3)ccc21	-1.2%
Cc1cc2ccccc2nc1SCC(=O)N1c2ccccc2CC1C (configuration not stated)	-0.9%
CCOC(=O)c1c(C(C)(C)C)oc2ccc(O)cc12	1.3%
CCC(C#CCN1CCCCC1)(CC)OCCC#N	25.8%
COC(=O)c1ccc(CSc2nc3ccccc3c(=O)n2-c2ccccc2)o1	-0.9%
CCOC1(OCC)N=C(N)C2(C#N)C(c3cccc(C)c3)C12C#N (configuration not stated)	-0.4%
COCCN1CN(S(=O)(=O)c2ccc(Cl)cc2)c2nc3ccccc3nc21	-1.9%
CCC(CC)NC(=O)c1cc2c(C)nn(Cc3ccccc3Cl)c2s1	-0.5%
CN1CCN(C(=O)c2ccc3c(c2)NC(=O)C(N2CCOCC2)S3)CC1 (configuration not stated)	3.1%
COP(C)(=O)c1c(C)nn(-c2ccccc2)c1C (configuration not stated)	-2.1%
COC(=O)c1ccccc1NC(=O)c1ccc(COc2ccc(C)c(C)c2)o1	-0.1%
O=S(=O)(CCc1nc2ccccc2o1)c1ccc(Cl)c(Cl)c1	-2.2%
CN1CCN(c2nc(-c3ccccc3)nc3c2oc2ccccc23)CC1	1.5%
COC(=O)CN1C(=O)CSc2ncccc21	0.6%
Cc1oc2nc(SCCCC(=O)NCCO)nc(N)c2c1C	2.7%
COc1ccc(NC(=O)CSc2c(C)nn(-c3nnc(C)c(=O)[nH]3)c2C)cc1	0.5%
Clc1ccc(CON/C=N/c2ncnc3sccc23)cc1	-1.5%
Cc1cc(C)c(S(=O)(=O)NCc2cn3c(C)csc3n2)c(C)c1	-4.5%
COc1ccc(S(=O)(=O)N(C)CC(=O)Nc2ccccc2C(F)(F)F)cc1OC	-1.6%
c1ccc2nc(-c3nc4ccccc4[nH]3)ccc2c1	0.9%
CC(=O)C(C)Oc1ncn(-c2ccccc2)n1 (configuration not stated)	-3%
CN1CC(=O)NC1=NC(=O)c1ccc(Cl)c(S(=O)(=O)N2CCCCCC2)c1	-1.1%
COc1cc(OC)cc(C(=O)Nc2nc3ccccc3[nH]2)c1	-1%
O=C(COc1ccc(F)cc1)c1ccc2c(c1)CCCC2	-2.8%
CN=C(NC)SC1CC(=O)N(c2ccccc2)C1=O (configuration not stated)	3.9%
